In PubChem BioAssay:

Key:
[1] = test system: Botulinum neurotoxin type F light chain protease (Clostridium botulinum); experiment: Botulinum neurotoxin type F light chain protease inhibition, multiplex microsphere flow cytometry, validation set (AID 588459); details: multiplex microsphere protease substrate cleavage assay, at 10 µM, stronger effect = higher value
[2] = target: Botulinum neurotoxin type A (Clostridium botulinum) (UniProt P0DPI0); experiment: BoNT/A light chain protease inhibitors, biochemical, multiplex microsphere flow cytometry, validation set (AID 588460); details: at 10 µM, stronger effect = higher value
[3] = target: Lethal factor (Bacillus anthracis) (UniProt P15917); experiment: Lethal factor protease inhibitors, Bacillus anthracis, multiplex microsphere cleavage assay, validation set (AID 588461); details: flow cytometry, at 10 µM, stronger effect = higher value

Measured: inhibition

Sequence of Botulinum neurotoxin type A (Clostridium botulinum) (P0DPI0 whole entry, looked up): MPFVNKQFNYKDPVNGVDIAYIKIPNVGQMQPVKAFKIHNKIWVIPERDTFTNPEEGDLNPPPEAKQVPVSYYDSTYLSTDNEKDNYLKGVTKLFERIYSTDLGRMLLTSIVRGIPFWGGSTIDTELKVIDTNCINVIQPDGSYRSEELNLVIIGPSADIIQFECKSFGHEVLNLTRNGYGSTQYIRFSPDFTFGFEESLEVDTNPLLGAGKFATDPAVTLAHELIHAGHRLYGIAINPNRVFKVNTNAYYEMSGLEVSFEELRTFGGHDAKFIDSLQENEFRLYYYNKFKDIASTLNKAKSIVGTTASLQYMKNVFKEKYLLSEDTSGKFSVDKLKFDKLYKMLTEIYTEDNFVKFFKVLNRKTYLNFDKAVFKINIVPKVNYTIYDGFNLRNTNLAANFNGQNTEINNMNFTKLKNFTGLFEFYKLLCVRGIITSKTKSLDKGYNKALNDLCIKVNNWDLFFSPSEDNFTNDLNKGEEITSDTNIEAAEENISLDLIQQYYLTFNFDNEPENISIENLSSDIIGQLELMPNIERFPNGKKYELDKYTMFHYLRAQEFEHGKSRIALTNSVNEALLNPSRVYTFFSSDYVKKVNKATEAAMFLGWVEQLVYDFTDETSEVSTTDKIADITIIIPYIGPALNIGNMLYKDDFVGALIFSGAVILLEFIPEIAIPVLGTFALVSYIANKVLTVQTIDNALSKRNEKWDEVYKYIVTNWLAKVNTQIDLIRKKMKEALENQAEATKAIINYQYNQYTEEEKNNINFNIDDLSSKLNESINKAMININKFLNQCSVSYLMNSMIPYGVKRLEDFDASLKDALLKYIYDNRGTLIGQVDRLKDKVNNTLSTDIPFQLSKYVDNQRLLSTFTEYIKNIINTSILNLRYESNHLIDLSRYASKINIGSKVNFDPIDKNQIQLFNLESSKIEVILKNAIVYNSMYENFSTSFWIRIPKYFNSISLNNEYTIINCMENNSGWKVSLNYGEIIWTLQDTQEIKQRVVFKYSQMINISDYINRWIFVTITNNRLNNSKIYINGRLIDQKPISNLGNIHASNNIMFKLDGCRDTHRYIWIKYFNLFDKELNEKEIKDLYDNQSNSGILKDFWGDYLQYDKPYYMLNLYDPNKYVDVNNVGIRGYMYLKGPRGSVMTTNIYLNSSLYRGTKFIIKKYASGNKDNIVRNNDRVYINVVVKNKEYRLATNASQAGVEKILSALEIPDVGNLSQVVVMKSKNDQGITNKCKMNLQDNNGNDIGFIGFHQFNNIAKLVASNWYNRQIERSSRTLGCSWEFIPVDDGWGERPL
Sequence of Lethal factor (Bacillus anthracis) (P15917 whole entry, looked up): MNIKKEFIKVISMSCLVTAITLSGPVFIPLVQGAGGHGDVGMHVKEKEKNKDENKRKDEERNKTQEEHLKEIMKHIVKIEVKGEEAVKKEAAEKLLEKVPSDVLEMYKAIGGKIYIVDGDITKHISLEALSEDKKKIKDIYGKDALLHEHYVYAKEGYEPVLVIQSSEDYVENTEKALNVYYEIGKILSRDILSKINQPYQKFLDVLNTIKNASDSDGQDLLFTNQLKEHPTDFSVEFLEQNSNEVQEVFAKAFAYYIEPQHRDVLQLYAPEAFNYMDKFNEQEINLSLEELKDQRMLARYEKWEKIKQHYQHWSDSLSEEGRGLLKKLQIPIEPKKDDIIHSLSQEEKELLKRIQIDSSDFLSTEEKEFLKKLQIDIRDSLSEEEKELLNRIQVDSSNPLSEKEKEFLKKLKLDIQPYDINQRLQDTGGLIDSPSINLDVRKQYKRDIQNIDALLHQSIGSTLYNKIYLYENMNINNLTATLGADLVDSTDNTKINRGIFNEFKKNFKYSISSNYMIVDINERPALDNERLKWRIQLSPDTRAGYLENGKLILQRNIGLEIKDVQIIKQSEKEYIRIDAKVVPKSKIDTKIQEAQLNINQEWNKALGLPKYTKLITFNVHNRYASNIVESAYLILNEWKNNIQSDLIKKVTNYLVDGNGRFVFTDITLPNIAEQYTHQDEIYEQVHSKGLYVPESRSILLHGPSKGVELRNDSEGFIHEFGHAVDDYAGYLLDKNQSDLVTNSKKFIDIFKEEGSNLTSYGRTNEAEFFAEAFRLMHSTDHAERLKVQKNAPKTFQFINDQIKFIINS

O=C1CCCN1C(=O)CCC(=O)N1CCCC1=O
inactive: [1] -1.4% | [2] 0.3% | [3] -2.8%

CCN(CC)CCNc1ccc(CO)c2sc3ccccc3c(=O)c12
inactive: [1] 0.5% | [2] -0.5% | [3] -7%

CC(=O)O[C@]1(C(C)=O)CC[C@H]2[C@@H]3C=C(C)C4=CC(=O)CC[C@]4(C)[C@H]3CC[C@@]21C
inactive: [1] 2% | [2] 1.2% | [3] -4.2%

O=Cc1ccc(O)c(O)c1
inactive: [1] -2% | [2] -1.1% | [3] -1%

O=Cc1ccccc1Oc1ccccc1
inactive: [1] 0.2% | [2] -2.2% | [3] -0.3%

COc1cccc(OCc2cc(C3Nc4ccccc4C(=O)N3Cc3ccco3)ccc2OC)c1 (stereo not drawn)
inactive: [1] -1% | [2] 0.9% | [3] -2.1%

CC(=O)Oc1cc2oc(=O)cc(C)c2cc1OC(C)=O
inactive: [1] -1.8% | [2] -0.8% | [3] 1.8%

CN(C)CCN(Cc1ccccc1)c1ccccn1
inactive: [1] 2.2% | [2] 0% | [3] -0.2%

CSCCC(NC(=O)/C(=C/c1ccc2c(c1)OCO2)NC(=O)c1cccc([N+](=O)[O-])c1)C(=O)O (stereo not drawn)
inactive: [1] -1.7% | [2] 0.6% | [3] -9.5%

CC(C)(C)NCC(O)c1cc(O)cc(O)c1 (stereo not drawn)
inactive: [1] -5.4% | [2] 0.7% | [3] 3.9%

C=CCc1cc(Cl)ccc1OCCOCCN(C)C
inactive: [1] -0.1% | [2] -1.3% | [3] -1.2%
